Data: the supplement of paper PMC5662767
Structures can show the parent of a compound that is named as a salt.

Test system: Drosophila S2 cl14 SmoIP sensor cells
Test: normalized SmoIP GFP fluorescence (untreated unstimulated = 0%, untreated Hh-stimulated = 100%); higher = more Smo activation sensor fluorescence
Settings: compound concentration: 2 uM, 24 h
[1] = stimulation: Hh conditioned medium (+Hh)
[2] = stimulation: mock conditioned medium (-Hh)
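Note: flow cytometry read-out as median GFP intensity of gated cells, compounds added 30 min before Hh-conditioned or mock medium, mock-treated cells serving as unstimulated baseline.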

| Structure (SMILES) | normalized SmoIP GFP fluorescence [1] [%] | normalized SmoIP GFP fluorescence [2] [%] |
| --- | --- | --- |
| NC(=O)c1ncn([C@@H]2O[C@H](CO)[C@@H](O)[C@H]2O)c1N [Acadesine] | 127 | -15.4 |
| O=C(C=Cc1ccccc1)NC(NC(=S)Nc1ccc(Cl)cc1)C(Cl)(Cl)Cl (stereo unspecified) | 88.1 | -1.13 |
| Cc1c(OCC(F)(F)F)ccnc1C[S+]([O-])c1nc2ccccc2[nH]1 (stereo unspecified) [Lansoprazole] | 104 | -1.13 |
| c1cc(-c2cnn3cc(-c4ccc(N5CCNCC5)cc4)cnc23)c2cccnc2c1 | 120 | 2.12 |
| O=C(O)C1(Cc2cccc(Nc3nccs3)n2)CCC(Oc2cccc(Cl)c2F)CC1 (stereo unspecified) | 179 | 24.4 |
| Cn1ncnc1[C@H]1c2n[nH]c(=O)c3cc(F)cc(c23)N[C@@H]1c1ccc(F)cc1 | 107 | -2.82 |
| O=C(NC[C@H]1CN(c2ccc(N3CCOCC3=O)cc2)C(=O)O1)c1ccc(Cl)s1 [Rivaroxaban] | 103 | -1.34 |
| CCOc1ccc(NC(C)=O)cc1 [phenacetin] | 131 | 9.08 |
| Cc1cc(/C=C/C#N)cc(C)c1Nc1ccnc(Nc2ccc(C#N)cc2)n1 [rilpivirine] | 110 | -0.151 |
| CC(C)(Cc1ccc2ccccc2c1)NC[C@@H](O)COc1cccc(Cl)c1C#N | 157 | 12.8 |
| CN(NC(=O)CC(=O)NN(C)C(=S)c1ccccc1)C(=S)c1ccccc1 [Elesclomol] | 145 | 17.1 |
| C[C@@]1(c2cc(-c3cncnc3)c(F)cc2F)CCSC(N)=N1 | 97 | 10.2 |
| CN1CCN2c3ccccc3Cc3ccccc3C2C1 (stereo unspecified) [Mianserin-hydrochloride] | 115 | 4.04 |
